Reference: PubChem BioAssay (Tox21)
Inconclusive results are not listed. Unmarked numbers belong to inactive results. The source made the active and inactive calls. Calls follow the shape of the dose curve; as a rule, active = well fitted cell-killing curve with a large enough effect in the repeat runs; inconclusive = weak or mixed curves, or effect the other way; inactive = flat fitted curve, though single readings scatter.

Experiment: cAMP Responsive Elements (CRE) small molecule agonists, cell-based qHTS assay: qHTS cell viability counter screen (AID 2060914);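 also: viability read after 3 h of compound exposure; nearly all actives have a fitted effect of over 50% in size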
Details: CRE-bla HEK293T viability, CellTiter-Glo luminescence, 5 h; series mostly up to 92.4 µM; activity change, negative = cytotoxicity: at the top concentration
Excerpt: National Center for Advancing Translational Sciences [NCATS]
Division of Preclinical Innovation [DPI]
U.S. Environmental Protection Agency [EPA]
National Institutes of Environmental Health Sciences [NIEHS]
National Toxicology Program [NTP]
U.S. Food and Drug Administration [FDA]
CREB (cyclic-AMP Responsive Element Binding Protein) is a cellular transcription factor. It binds to certain DNA sequences called cAMP Responsive Elements (CRE) and regulates the transcription of the genes. […] This cell line can be used to find agonists/antagonists of the cyclic AMP signaling pathway. The activation of the report gene under culture conditions can be detected by fluorescence intensity. This cell line has been used to screen the Tox21 10K compound library to identify agonists that induce oxidative stress. The cytotoxicity of the Tox21 compound library against the CRE-bla cell line was tested in parallel by measuring the cell viability using CellTiter-Glo assay (Promega, Madison, WI) in the same wells.
Tox21 Assay Protocol Summary:
CRE-bla Hek 293T cells were suspended in assay medium (DMEM containing 10% dialyzed FBS, 0.1 mM NEAA, 1 mM sodium pyruvate and 25 mM HEPES) and dispensed at 2,000 cells/5 uL /well into 1536-well black wall/clear bottom plates using a Multidrop Combi (ThermoFisher Scientific, Waltham, MA) dispenser. After the assay plates were incubated at 37 C/5% CO2 for 18 hrs, 23 nL of compounds dissolved in DMSO, positive controls or DMSO only was transferred to the assay plate by a pintool workstation (Kalypsys, San Diego, CA). After the plates were incubated at 37 C/5% CO2 for 3 hrs, 1 uL of LiveBLAzer B/G FRET substrate (Invitrogen, Carlsbad, CA) was added to each well using Bioraptr Flying Reagent Dispenser (FRD, Aurora Discovery, San Diego, CA). The plates were incubated at room temperature for 2 h, then fluorescence intensities were measured using an Envision plate reader (PerkinElmer, Shelton, CT) at Excitation 405nm, Emission 460nm and 530nm. The % activity was determined from the ratio of 460nm/530nm. For cell viability readout that measures cytotoxicity, 4 uL /well of CellTiter-Glo reagent was added into the assay plates using Bioraptr FRD. After 30 min incubation at room temperature, the luminescence intensity in the assay plates was measured using a ViewLux (PerkinElmer, Shelton, CT) plate reader.
% is scaled to controls: 0 for no effect and ±100 for the full control effect.

Row | SMILES | activity change, negative = cytotoxicity | Potency
1 | CS(=O)(=O)c1ccc([C@@H](C[C@H]2CCC(=O)C2)C(=O)Nc2cnccn2)cc1Cl | 4.37% | –
2 | CC1(C)[C@@H](O)CC[C@]2(C)[C@H]3C(=O)C=C4[C@@H]5C[C@@](C)(C(=O)O)CC[C@]5(C)CC[C@@]4(C)[C@]3(C)CC[C@@H]12 | -2.03% | –
3 | NC(=O)Cc1cccc2ccccc12 | -0.142% | –
4 | Cc1c(NC(C)C)c(=O)n(-c2ccccc2)n1C | 15.8% [at 42.5 µM] | –
5 | CC1(C)CCC(C)(C)c2cc(NC(=O)c3ccc(C(=O)O)cc3)ccc21 | 4.1% [at 42.5 µM] | –
6 | Cc1cccc(C)c1NC(=O)C(C)N (stereo not given) | -5.66% [at 42.5 µM] | –
7 | O=C1C(=O)c2ccccc2C(O)=C1C1CCC(c2ccc(Cl)cc2)CC1 (stereo not given) | 4.06% [at 42.5 µM] | –
8 | CC(C)(C)C1(CCc2ccc(Cl)cc2)CO1 (stereo not given) | -0.633% | –
9 | O=C1Nc2ccccc2C1=O | 0.838% | –
10 | CC(C)(Sc1cc(C(C)(C)C)c(O)c(C(C)(C)C)c1)Sc1cc(C(C)(C)C)c(O)c(C(C)(C)C)c1 | -0.636% [at 42.5 µM] | –
11 | c1ccc(CCCc2ccccn2)cc1 | 10% | –
12 | O=C=NCCCCCCN=C=O | – | inactive
13 | Cc1cccc(Br)c1 | -4.56% | –
14 | O=C(OCC1CCC2OC2C1)C1CCC2OC2C1 (stereo not given) | – | inactive
15 | CCCC(O)C(O)CO (stereo not given) | 18.1% | –
16 | O=C(c1ccccc1O)c1ccccc1O | 2.83% | –
17 | O=C1c2ccccc2C(=O)C1c1ccc2cc(S(=O)(=O)O)cc(S(=O)(=O)O)c2n1 | -16.6% | –
18 | Cc1ccccc1C(=O)O | 1.66% | –
19 | O=P(O)(O)Oc1ccccc1 | -1.63% | –
20 | C=C(C)C(=O)OCCOC(=O)C(=C)C | – | inactive

Row | SMILES | activity change, negative = cytotoxicity | Potency
21 | C=C(CC(=O)O)C(=O)O | -0.543% | –
22 | CN(C)CCCN(C)CCCN(C)C | -0.525% | –
23 | CCCN(CCC)C(=O)C(CCC(=O)OCCCN1CCN(CCOC(=O)Cc2c(C)n(C(=O)c3ccc(Cl)cc3)c3ccc(OC)cc23)CC1)NC(=O)c1ccccc1 (stereo not given) | 7.01% [at 42.5 µM] | –
24 | CC(=O)c1cnccn1 | 2.85% | –
25 | CN(CCOc1ccc(NS(C)(=O)=O)cc1)CCc1ccc(NS(C)(=O)=O)cc1 | -1.72% [at 42.5 µM] | –
26 | CCOC(=O)CCc1ccccc1 | 0.737% | –
27 | CC(=O)Nc1ccc(S(=O)(=O)Nc2ccc([N+](=O)[O-])cc2)cc1 | -8.62% [at 42.5 µM] | –
28 | Nc1ccc(C(=O)NCC(=O)O)cc1 | -8.9% [at 42.5 µM] | –
29 | CN(C)c1ccc(N=Nc2ccccc2C(=O)O)cc1 | 0.549% | –
30 | O=C(CC(C(=O)OC1CCCCC1)S(=O)(=O)O)OC1CCCCC1 (stereo not given) | – | inactive
31 | CC(C)(O)CCCC1=CCC(C=O)CC1 (stereo not given) | -0.682% | –
32 | CC(C)CCCCCCCOC(=O)CCCCC(=O)OCCCCCCCC(C)C | – | inactive
33 | O=S(=O)(O)c1ccccc1O | 8.19% | –
34 | Cc1cccc2n[nH]nc12 | – | inactive
35 | CCCC1CCC(=O)CC1 | 2.21% | –
36 | CCCN1C[C@H](CSC)C[C@@H]2c3cccc4[nH]cc(c34)C[C@H]21 | 5.01% [at 42.5 µM] | –
37 | O=[N+]([O-])c1ccc(O)cc1 | – | inactive
38 | Oc1c(I)cc(Cl)c2cccnc12 | – | inactive
39 | NC(CS)C(=O)O (stereo not given) | 2.9% [at 42.5 µM] | –
40 | CC(C)(C)c1cc(CCC(=O)NCCCCCCNC(=O)CCc2cc(C(C)(C)C)c(O)c(C(C)(C)C)c2)cc(C(C)(C)C)c1O | 0.729% | –
